This is an account of results in article PMC5540273 (PLoS ONE, 2017).

Where two headings read alike, the source gives them in different places.

Test systems include CAMK1B; CAMK1D; CAMK1G; CAMK1; CAMK2A; CAMK2B; CAMK2D; CAMK2G; CAMK4; CAMKK1; CAMKK2; CASK; CDC2L2; CDK2; CDK3; CDK4-cyclinD1; CDK4-cyclinD3.
Common to all, as to settings: n = 1
A further assay concerns T1, CDC2L1.
T1 construct: gene CDK11B

In another assay the test system is T2, CDC2L5.
T2 construct: gene CDK13

The next assay has as its system T3, CDK11.
T3 construct: gene CDK19

Where [1] appears, read: concentration: 1 μM, replicates: in singlicate.
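Further: KINOMEscan kinase panel screen.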

Consider `Cc1ccc(NC(=O)Nc2cccc(C(F)(F)F)c2)cc1` [GSK955403], for which the “%Inh” value in the assay with CAMK1B (1 µM) is recorded as 0%; in the assay on CAMK1D (1 µM) it was 25%; in the assay with CAMK1G (1 µM), 10%; in the assay with CAMK1 (1 µM), 7%; with CAMK2A (1 µM) it was 32%; in the assay with CAMK2B (1 µM), 25%. Further, the “%Inh” value with CAMK2D (1 µM) is reported as 8%; with CAMK2G (1 µM), 4%; in the assay on CAMK4 (1 µM) it was 5%; with CAMKK1 (1 µM) it was 9%; with CAMKK2 (1 µM), 19%; with CASK (1 µM) it was 15%. Besides, the “%Inh” value with CDC2L1 (1 µM) is reported as 3%; in the assay with CDC2L2 (1 µM), 0%; with CDC2L5 (1 µM) it was 0%; in the assay with CDK11 (1 µM) it was 20%; in the assay with CDK2 (1 µM), 0%; in the assay on CDK3 (1 µM), 0%. In addition, the “%Inh” value in the assay with CDK4-cyclinD1 (1 µM) and in the assay on CDK4-cyclinD3 (1 µM) was 0% each time.

Consider `O=C1NC(=O)C(N2CCc3ccccc32)=C1c1ccccc1Cl` [SB-373598], for which the “%Inh” value in the assay with CAMK1B (setting [1]) was determined as 41%; in the assay with CAMK1D (setting [1]) it was 65%; with CAMK1G (setting [1]), 0%; in the assay with CAMK1 (setting [1]), 67%; in the assay on CAMK2A (setting [1]), 20%; with CAMK2B (setting [1]), 0%. For the same compound, the “%Inh” value in the assay with CAMK2D (setting [1]) is recorded as 18%; with CAMK2G (setting [1]) it was 22%; with CAMK4 (setting [1]), 10%; with CAMKK1 (setting [1]), 4%; with CAMKK2 (setting [1]) it was 4%; with CASK (setting [1]), 0%. The “%Inh” value was 0% with CDC2L1 (setting [1]); 3% in the assay on CDC2L2 (setting [1]); 0% in the assay on CDC2L5 (setting [1]); 12% in the assay with CDK11 (setting [1]); 16% in the assay on CDK2 (setting [1]); 0% in the assay with CDK3 (setting [1]). For the same compound, the “%Inh” value in the assay on CDK4-cyclinD1 (setting [1]) worked out at 14%; in the assay on CDK4-cyclinD3 (setting [1]) it was 15%.

With `Cc1c(Cn2ccn3c(=O)cc(N4CCOCC4)nc23)cccc1C(F)(F)F` [GSK2289044], the “%Inh” value in the assay with CAMK1B (setting [1]) turned out to be 0%; with CAMK1D (setting [1]) it was 7%; in the assay with CAMK1G (setting [1]), 13%; in the assay with CAMK1 (setting [1]), 0%; with CAMK2A (setting [1]) it was 83%; in the assay on CAMK2B (setting [1]), 79%. The “%Inh” value came out at 18% in the assay with CAMK2D (setting [1]); 32% in the assay on CAMK2G (setting [1]); 5% with CAMK4 (setting [1]); 9% with CAMKK1 (setting [1]); 18% with CAMKK2 (setting [1]); 14% with CASK (setting [1]). In addition, the “%Inh” value in the assay with CDC2L1 (setting [1]) stood at 0%; with CDC2L2 (setting [1]) it was 13%; in the assay with CDC2L5 (setting [1]), 0%; with CDK11 (setting [1]), 0%; in the assay on CDK2 (setting [1]) it was 0%; in the assay with CDK3 (setting [1]), 9%. The “%Inh” value with CDK4-cyclinD1 (setting [1]) and with CDK4-cyclinD3 (setting [1]) was 0% throughout.

With `COc1cc2nccc(Nc3ccc(NC(=O)c4ccc(C)cc4)c(O)c3)c2cc1OC.Cl` [GW440132], the “%Inh” value with CAMK1B (setting [1]) amounted to 0%; with CAMK1D (setting [1]), 20%; in the assay with CAMK1G (setting [1]), 6%; with CAMK1 (setting [1]), 15%; in the assay with CAMK2A (setting [1]), 0%; in the assay with CAMK2B (setting [1]) it was 0%. Besides, the “%Inh” value in the assay on CAMK2D (setting [1]) is given as 17%; in the assay with CAMK2G (setting [1]), 35%; in the assay on CAMK4 (setting [1]) it was 0%; in the assay on CAMKK1 (setting [1]), 0%; in the assay on CAMKK2 (setting [1]), 32%; in the assay with CASK (setting [1]) it was 2%. Also, the “%Inh” value in the assay with CDC2L1 (setting [1]) came to 0%; in the assay on CDC2L2 (setting [1]), 3%; in the assay with CDC2L5 (setting [1]) it was 0%; with CDK11 (setting [1]), 5%; with CDK2 (setting [1]) it was 0%; with CDK3 (setting [1]), 9%. Further, the “%Inh” value in the assay on CDK4-cyclinD1 (setting [1]) and with CDK4-cyclinD3 (setting [1]) was 0% in each case.

For `Cc1cc(N2Cc3ccccc3C2)nc(Nc2ccc(S(=O)(=O)N3CCOCC3)cc2)n1.Cl` [GSK1669917], the “%Inh” value was determined as 4% with CAMK1B (setting [1]); 9% with CAMK1D (setting [1]); 0% in the assay on CAMK1G (setting [1]); 5% in the assay with CAMK1 (setting [1]); 0% with CAMK2A (setting [1]); 0% with CAMK2B (setting [1]). Moreover, the “%Inh” value in the assay on CAMK2D (setting [1]) stood at 2%; in the assay with CAMK2G (setting [1]), 20%; with CAMK4 (setting [1]), 0%; in the assay on CAMKK1 (setting [1]), 0%; with CAMKK2 (setting [1]) it was 0%; in the assay with CASK (setting [1]) it was 7%. For the same compound, the “%Inh” value with CDC2L1 (setting [1]) is given as 0%; in the assay on CDC2L2 (setting [1]), 23%; in the assay with CDC2L5 (setting [1]) it was 0%; in the assay with CDK11 (setting [1]) it was 0%; in the assay on CDK2 (setting [1]), 0%; in the assay with CDK3 (setting [1]), 0%. The “%Inh” value with CDK4-cyclinD1 (setting [1]) and in the assay with CDK4-cyclinD3 (setting [1]) was 0% in each case.
